Sampled rows, rich in hits. Any-hit rate of the full collection: about 4.1%.
hcDAF12 agonist – H. contortus DAF-12 activation, primary screen | HEK293 hcDAF-12 lit1-tk-luc reporter, luminescence; 0% DMSO, 100% Δ7-dafachronic acid | activation, % at 6.8 µM | actives 1.4% (n = 370,000) | AID 652067;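 active = activation above the mean of all tested compounds plus 3 SD, cut at about 5.5% in these data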;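 note: 100% = response to 3 µM Δ7-dafachronic acid high control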
hgDAF12 agonist – hgDAF-12 agonism, primary luciferase screen; AID 687014; activation, % at 6.8 µM; HEK293 GAL4-hgDAF12 UAS-luciferase reporter, agonist luminescence; normalized to butyrate control; actives 1.8% (n = 370,000);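 active = activation above a cutoff set at the mean of all screened compounds plus 3 SD, cut at about 10% in these data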;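 note: 0% = DMSO wells and 100% = sodium butyrate wells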
ssDAF-12 act – activates DAF-12 receptor from parasite S. stercoralis | actives 1% (n = 370,000) | HEK293 ssDAF-12/GRIP1 lit1-tk-luc reporter, luminescence; % of 3 µM dafachronic acid response | AID 652126 | activation, % at 6.8 µM;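 active = activation above the mean over all tested compounds plus 3 SD, cut at about 0.9% in these data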;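 note: 0% = DMSO-only wells and 100% = 3 µM delta7-dafachronic acid wells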
DAX1 inh-1 – inhibitors of human orphan nuclear receptor DAX1 (NR0B1); P51843; HEK293 Gal4-DAX1 luciferase reporter, luminescence; inhibition, % at 6.75 µM; actives 0.99% (n = 340,000); AID 504766;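 active = inhibition above the mean over all tested compounds plus 3 SD, cut at about 4.2% in these data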;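 note: 0% = DAX1-transfected cells with DMSO and 100% = empty-vector control cells with DMSO; inhibition shows as a rise in luminescence from relieved DAX1 repression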
Target sequence (P51843 207-470 limits assumed): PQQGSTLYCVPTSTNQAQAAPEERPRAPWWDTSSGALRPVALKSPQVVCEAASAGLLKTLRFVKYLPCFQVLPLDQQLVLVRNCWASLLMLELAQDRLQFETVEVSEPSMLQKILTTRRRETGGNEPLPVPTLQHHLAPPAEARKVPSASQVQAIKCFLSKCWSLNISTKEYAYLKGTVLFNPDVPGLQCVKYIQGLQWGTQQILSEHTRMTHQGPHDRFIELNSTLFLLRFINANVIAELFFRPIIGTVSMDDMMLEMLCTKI
DAX1 inh-2 – inhibitors of DAX1 repression of SF-1 activated StAR promoter | HEK293T StAR-luciferase reporter, SF-1/DAX-1 repression relief | inhibition, % at 6.8 µM | actives 1.1% (n = 370,000) | AID 652010;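 active = inhibition above the mean over all tested compounds plus 3 SD, cut at about 3.6% in these data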;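 note: 0% = DAX-1 cells with DMSO and 100% = cells lacking DAX-1 with DMSO; higher inhibition means more luminescence from relief of DAX-1 repression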
LXRb hcDAF ctr – LXR-beta agonism as hcDAF-12 counter-screen; shares compounds with hcDAF12 agonist; activation, % at 6.8 µM; 3,400 tested, under 10 active; HEK293 Gal4-LXR tk-luc reporter, luminescence, 24 h; normalized: DMSO 0%, positive control 100%;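 active = mean percent activation of the reporter above a cutoff set as the average over tested compounds plus their standard deviation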
hcDAF12 ag – hcDAF-12 agonism, confirmation assay | activation, % at 6.8 µM | HEK293 hcDAF-12 lit1-tk-luc reporter, luminescence; % of Δ7-dafachronic acid response | shares compounds with hcDAF12 agonist | actives 61% (n = 3,400);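 active = mean activation across triplicate tests above the threshold derived from the earlier primary screen, cut at about 5.5% in these data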;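 note: 0% = DMSO only wells and 100% = 3 µM Δ7-dafachronic acid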
hgDAF12 conf – confirmation of H. glycines DAF-12 agonists; actives 80% (n = 3,300); shares compounds with hgDAF12 agonist; activation, % at 6.8 µM; AID 743050; HEK293 GAL4-hgDAF12 luciferase reporter, agonist mode; percent of butyrate response;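 active = mean activation over triplicate wells above the hit cutoff derived from the earlier primary screen, cut at about 11% in these data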;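 note: 0% = DMSO low control and 100% = 2 mM sodium butyrate high control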
LXRb DAF12 ctr – activates human LXR-beta, counter-screen for DAF-12 agonists. 3,300 tested, under 10 active. AID 743051. HEK293 Gal4-LXR luciferase reporter, 24 h. activation, % at 6.8 µM. shares compounds with hgDAF12 agonist;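 active = mean activation of the triplicate above a set limit carried over from the primary screen, none filed active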
The depositor's hits bear a star; . = no result given.

SMILES	hcDAF12 agonist	hgDAF12 agonist	ssDAF-12 act	DAX1 inh-1	DAX1 inh-2	LXRb hcDAF ctr	hcDAF12 ag	hgDAF12 conf	LXRb DAF12 ctr
O=C(N/N=C/c1c[nH]c2ccccc12)c1ccc2c(c1)OCCO2	13*	18*	1.7*	3	1	1	7.0*	23*	1
COC(=O)c1sc2nc3c(cc2c1N)C(=O)CC(C)(C)C3	1	2	0	0	1	.	.	.	.
COc1cc(OC)cc(-c2cc3ccc(OC)cc3cn2)c1	6.7*	16*	0.9*	3	1	2	6.6*	19*	1
Cc1ccc(-n2c(SCC(=O)Nc3ccc(Oc4ccccc4)cc3)nnc2-c2cccc(C)c2)cc1	1	-1	-2	.	-1	.	.	.	.
O=C(N/N=C/c1c[nH]c2ccccc12)c1cccs1	6.9*	14*	1.7*	.	1	1	6.4*	11*	0
COc1ccc(C2C(C(=O)NCc3ccccn3)c3ccccc3C(=O)N2C)cc1OC (stereo not drawn)	-1	-1	-1	1	0	.	.	.	.
O=C(Nc1ccc(Cl)cc1)Nc1cccc2nsnc12	12*	15*	1.3*	2	1	1	11*	20*	1
Cc1ccccc1Cn1ccc2ccc(-c3ccc4ccn(Cc5ccccc5)c4c3)cc21	-1	4	-1	.	-1	.	.	.	.
CNC(=S)NNc1ccccc1[N+](=O)[O-]	4	-4	0	0	0	.	.	.	.
Cc1ccc(NC(=O)c2ccc(C)cc2)cc1	7.8*	14*	1	-2	3	1	5.7*	21*	1
COC(=O)c1ccc(N=NNc2cccc(Br)c2)cc1	7.9*	15*	0	0	3	1	7.1*	16*	0
COc1ccc(CNC2CCC23CCC(c2ccccc2)CC3)cc1OC (stereo not drawn)	-3	0	-1	.	.	.	.	.	.
Cc1ccc(NC(=O)c2ccoc2C)cc1C	6.9*	14*	0	0	3	1	5	12*	0
Oc1ccc(N=Nc2ccc3ccccc3c2)cc1	7.1*	16*	1	3	3	1	4	20*	1
O=C(Nc1ccc(-c2nc3cccnc3s2)cc1)c1cccnc1Cl	7.9*	23*	0	2	3.7*	2	5.6*	24*	1
CC1=CN2C(=N)/C(=C/c3ccco3)C(=O)N=C2S1	10*	16*	1.6*	3	4.0*	1	3	12*	1
Cc1cc(NS(=O)(=O)c2ccc(NC(=O)Cc3ccc(Cl)c(Cl)c3)cc2)on1	0	-1	-1	.	0	.	.	.	.
COC(=O)c1ccc(N=NN2CCCCCC2)cc1	0	10	0	2	3	.	.	.	.
Cc1cccc(-n2c(C)cc(/C=N\NC(=O)c3ccco3)c2C)c1	2	10	-1	2	2	.	.	.	.
COc1ccc(Cc2c(-c3cccc(Cl)c3)nc3c(C)cc(Br)cn23)c(C)c1	-1	-3	-1	.	-3	.	.	.	.
O=C(Oc1coc(CSc2ncccn2)cc1=O)c1ccc([N+](=O)[O-])cc1	-2	2	-1	.	.	.	.	.	.
O=C(c1ccc(-c2cc(Cl)ccc2Cl)o1)N1CCOCC1	-1	3	-1	0	0	.	.	.	.
O=C(Nc1ccc(Cl)cc1)C1=Cc2ccccc2OC1	9.6*	18*	1.3*	2	3	1	8.0*	22*	1
O=C(Nc1ccc2c(c1)CCC2)c1ccc(Cl)nc1	7.7*	19*	1.2*	4.7*	3.8*	1	9.3*	21*	1
CCOC(=O)CC(=O)CSc1nc2c(cc1C#N)CCCCCC2	1	0	-1	0	0	.	.	.	.
SMILES	hcDAF12 agonist	hgDAF12 agonist	ssDAF-12 act	DAX1 inh-1	DAX1 inh-2	LXRb hcDAF ctr	hcDAF12 ag	hgDAF12 conf	LXRb DAF12 ctr
Cc1ccc(-c2nc(N)s[n+]2-c2ccccc2)cc1	0	3	0	1	0	.	.	.	.
Cc1c(C(=O)Nc2nccs2)oc2ccccc12	15*	18*	3.2*	4.6*	3	1	13*	25*	1
COc1cc2ccccc2cc1C(=O)Nc1ccc(C)cc1	17*	19*	1.0*	5.9*	1	1	12*	20*	1
COc1ccc2nc(NCc3ccccc3)[nH]c2c1	2	7	-2	2	-1	.	.	.	.
CCc1nnc(NC(=O)c2ccc3ccccc3n2)s1	13*	14*	2.6*	1	3.9*	1	15*	18*	1
CCCCCCCSc1nnc(-c2ccccc2N)c(=O)[nH]1	0	-1	-1	1	1	.	.	.	.
CN(C)C=Nc1ccc2nn(-c3ccccc3)nc2c1	6.7*	15*	1.2*	3	4.4*	2	8.2*	22*	1
COc1ccc(-c2csc(-n3cccn3)n2)cc1	7.0*	14*	0	4	2	1	5	18*	1
O=C(Nc1ccc(F)cc1F)C1CCN(c2nnc(-n3cccc3)s2)CC1	-1	0	-1	.	1	.	.	.	.
Cc1ccc(C(=O)Nc2nc3ccc(S(C)(=O)=O)cc3s2)s1	4	7	0	1	2	.	.	.	.
COc1ccc(C=NNC(=O)c2cc(-c3ccc(C)c(C)c3)n[nH]2)cc1OCc1ccccc1	0	9	-1	.	-2	.	.	.	.
O=C(c1cc(-c2ccc(Cl)cc2Cl)on1)N1CCCCCC1	8.8*	16*	0	4	3	2	8.3*	18*	1
CC(C)(C)c1ccc(-c2nc3cc(N)ccc3o2)cc1	4	8	-1	0	1	.	.	.	.
Cc1cccc(N2CC(=O)N(c3cccc(C)c3)CC2=O)c1	0	-2	-1	0	-1	.	.	.	.
O=C(Nc1ccc(F)cc1)OCc1cn(Cc2cccc(Cl)c2)nn1	-2	-1	-1	.	0	.	.	.	.
O=C(Nc1ccc(Br)cc1)N1CCCC(O)C1 (stereo not drawn)	0	3	-1	0	2	.	.	.	.

Bioassay records (PubChem BioAssay)
